{"source": "paper PMC5540273", "about": "(PLoS ONE, 2017);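 note: KINOMEscan kinase panel screen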"}
{"system": "KIT-autoinhibited", "conditions": "concentration: 1 μM, replicates: in singlicate; n = 1", "units": {"%Inh": "%"}}
{"smiles": "Cc1ccc(NC(=O)c2ccc(Cl)cc2)cc1-c1ccc(C(=O)Nc2ccncc2)cc1", "note": "[GSK1398467]", "%Inh": 0}
{"smiles": "Cl.Cl.Cl.N#Cc1ccc(CCNc2nccc(-c3cccc(CN4CCNCC4)c3)n2)cc1", "note": "[GSK2137462]", "%Inh": 0}
{"smiles": "CCCCc1nn2ncccc2c1-c1ccnc(NC2CC2)n1", "note": "[GW684374]", "%Inh": 0}
{"smiles": "COc1cccc(NC(=O)Nc2ccc(C)c(-c3ccc(C(=O)Nc4ccncc4)cc3)c2)c1", "note": "[GSK1398474]", "%Inh": 0}
{"smiles": "Cc1ccc(-c2nc(Nc3ccncc3)c3ccccc3n2)s1", "note": "[GSK189015]", "%Inh": 0}
{"smiles": "CS(=O)(=O)CCNCc1nc(-c2ccc3ncnc(Nc4ccc(OCc5ccccc5)c(Cl)c4)c3c2)cs1.Cl", "note": "[GW582764]", "%Inh": 0}
{"smiles": "COC(=O)c1cccc(NC(=O)NC2CCN(c3ccnc(Nc4ccc(OC)cc4)n3)C2)c1", "note": "(stereo not drawn) [GSK1379746]", "%Inh": 0}
{"smiles": "CC[C@@H]1CO[C@H](C(=O)Nc2ccccc2)CN1c1cc(-c2ccc3c(N)n[nH]c3c2)nc(NC)n1", "note": "[GSK2376236]", "%Inh": 0}
{"smiles": "CS(=O)(=O)Cc1ccc(Nc2nccc(-c3c(-c4cccc(NC(=O)C5CCCCC5)c4)nn4ncccc34)n2)cc1", "note": "[GSK350559]", "%Inh": 14}
{"smiles": "CSc1ccc(-c2nc3n(c2-c2ccncc2)CCC3)cc1", "note": "[SKF-105561]", "%Inh": 0}
{"smiles": "Cc1cnc(N)c(/C=C/c2cncc(C(=O)NCCc3ccc(Cl)cc3Cl)c2)c1.Cl", "note": "[GSK190937]", "%Inh": 0}
{"smiles": "CNC(=O)c1ccc(C)c(-n2c(C)cc(OCc3ccc(F)cc3F)c(Br)c2=O)c1", "%Inh": 0}
{"smiles": "CCn1c(-c2c(N)noc2C)nc2cnccc21", "note": "[SB-737856]", "%Inh": 0}
{"smiles": "O=c1cc(N2CCOCC2)nc2n(Cc3ccccc3F)ccn12", "note": "[GSK2297428]", "%Inh": 0}
{"smiles": "Fc1ccc(-c2nc3n(c2-c2ccncc2)CCS3)cc1", "note": "[GI98581]", "%Inh": 0}
{"smiles": "Fc1ccc(-c2nn3cccc(F)c3c2-c2ccncc2)cc1", "note": "[GW475620]", "%Inh": 0}
{"smiles": "COc1ccc(CSc2nnc(-c3ccc4nccn4c3)o2)cc1C(F)(F)F", "%Inh": 10}
{"smiles": "CC(C)c1ccc(O)cc1Nc1ccnc2ccc(C(F)(F)F)cc12", "note": "[GW482059]", "%Inh": 0}
{"smiles": "Cc1ccc(NC(=O)Nc2ccccc2F)cc1-c1ccc(C(=O)Nc2ccncc2)cc1", "note": "[GSK1398477]", "%Inh": 5}
{"smiles": "Cc1ccc(NC(=O)Nc2ccc(Cl)cc2)cc1-c1ccc(C(=O)Nc2ccncc2)cc1", "note": "[GSK1398472]", "%Inh": 4}
{"smiles": "Cc1c(Cn2c(C)c(C)n3c(=O)cc(N4CCOCC4)nc23)cccc1C(F)(F)F", "note": "[GSK2328680]", "%Inh": 0}
{"smiles": "O=C(Nc1n[nH]c2nc(-c3cccs3)c(Br)cc12)C1CC1", "note": "[SB-735297]", "%Inh": 0}
{"smiles": "Cc1cccc2c(-c3ccncn3)c(-c3ccc(F)cc3)nn12", "note": "[GW515532]", "%Inh": 0}
{"system": "KIT", "conditions": "concentration: 1 μM, replicates: in singlicate; n = 1", "units": {"%Inh": "%"}}
{"smiles": "Cc1c(Cn2c3ccccc3n3c(=O)cc(N4CCOCC4)nc23)cccc1C(F)(F)F", "note": "[GSK2306394]", "%Inh": 7}
{"smiles": "Fc1ccc(-c2nc[nH]c2-c2ccncc2)cc1", "note": "[SB-217360]", "%Inh": 0}
{"smiles": "COc1cccc(CNC(=O)NC2CCN(c3ccnc(Nc4ccc(F)cc4)n3)C2)c1", "note": "(stereo not drawn) [GSK1379723]", "%Inh": 23}
{"smiles": "Cc1ccccc1-c1cc(-c2c[nH]nc2-c2ccccn2)ccn1", "note": "[GW680061]", "%Inh": 39}
{"smiles": "COC(=O)C(NC(=O)NC1CCN(c2ccnc(Nc3ccc(F)cc3)n2)C1)c1ccccc1", "note": "(stereo not drawn) [GSK1379712]", "%Inh": 29}
{"smiles": "O=C1NC(=O)C(c2ccc(Cl)cc2)=C1Nc1ccc(O)cc1", "note": "[SB-340867]", "%Inh": 0}
{"smiles": "COc1cc2ncnc(Nc3cccc(Br)c3)c2cc1OC.Cl", "note": "[GI230329]", "%Inh": 10}
{"smiles": "COC(=O)c1cccc(NC(=O)NC2CCN(c3ccnc(Nc4ccc(F)cc4)n3)C2)c1", "note": "(stereo not drawn) [GSK1379725]", "%Inh": 44}
{"smiles": "COc1ccc2cc(-c3nc(-c4ccccc4C(C)C)[nH]c3-c3ccncc3)ccc2c1", "note": "[SB-660566]", "%Inh": 0}
{"smiles": "CC(=O)c1c(C)c2cnc(Nc3ccc(N4CCNCC4)cn3)nc2n(C2CCCC2)c1=O", "%Inh": 0}
{"smiles": "CCc1ccc(-c2ccc3c(c2)-c2n[nH]cc2S(=O)(=O)N3C)cc1", "%Inh": 7}
{"smiles": "CC(=O)c1c(C)c2cnc(Nc3ccn(C)n3)nc2n(C2CCCC2)c1=O", "%Inh": 0}
{"smiles": "CC(C)c1cc(-c2ccc3c(N)n[nH]c3c2)nc(N)n1", "note": "[GSK2250882]", "%Inh": 9}
{"smiles": "COc1ccc(Nc2nccc(N3CCC(NC(=O)C(C)c4ccc(Cl)cc4)CC3)n2)cc1", "note": "(stereo not drawn) [GSK1379812]", "%Inh": 15}
{"smiles": "Cc1ccc(NC(=O)c2ccc(Cl)cc2)cc1-c1ccc(C(=O)Nc2ccncc2)cc1", "note": "[GSK1398467]", "%Inh": 99.4}
{"smiles": "Cl.Cl.Cl.N#Cc1ccc(CCNc2nccc(-c3cccc(CN4CCNCC4)c3)n2)cc1", "note": "[GSK2137462]", "%Inh": 29}
{"smiles": "CCCCc1nn2ncccc2c1-c1ccnc(NC2CC2)n1", "note": "[GW684374]", "%Inh": 67}
{"smiles": "COc1cccc(NC(=O)Nc2ccc(C)c(-c3ccc(C(=O)Nc4ccncc4)cc3)c2)c1", "note": "[GSK1398474]", "%Inh": 99.8}
{"smiles": "Cc1ccc(-c2nc(Nc3ccncc3)c3ccccc3n2)s1", "note": "[GSK189015]", "%Inh": 22}
{"smiles": "CS(=O)(=O)CCNCc1nc(-c2ccc3ncnc(Nc4ccc(OCc5ccccc5)c(Cl)c4)c3c2)cs1.Cl", "note": "[GW582764]", "%Inh": 1}
{"smiles": "COC(=O)c1cccc(NC(=O)NC2CCN(c3ccnc(Nc4ccc(OC)cc4)n3)C2)c1", "note": "(stereo not drawn) [GSK1379746]", "%Inh": 44}
{"smiles": "CC[C@@H]1CO[C@H](C(=O)Nc2ccccc2)CN1c1cc(-c2ccc3c(N)n[nH]c3c2)nc(NC)n1", "note": "[GSK2376236]", "%Inh": 17}
{"smiles": "CS(=O)(=O)Cc1ccc(Nc2nccc(-c3c(-c4cccc(NC(=O)C5CCCCC5)c4)nn4ncccc34)n2)cc1", "note": "[GSK350559]", "%Inh": 88}
{"smiles": "CSc1ccc(-c2nc3n(c2-c2ccncc2)CCC3)cc1", "note": "[SKF-105561]", "%Inh": 0}
{"smiles": "Cc1cnc(N)c(/C=C/c2cncc(C(=O)NCCc3ccc(Cl)cc3Cl)c2)c1.Cl", "note": "[GSK190937]", "%Inh": 99.6}
{"smiles": "CNC(=O)c1ccc(C)c(-n2c(C)cc(OCc3ccc(F)cc3F)c(Br)c2=O)c1", "%Inh": 0}
{"smiles": "CCn1c(-c2c(N)noc2C)nc2cnccc21", "note": "[SB-737856]", "%Inh": 0}
{"smiles": "O=c1cc(N2CCOCC2)nc2n(Cc3ccccc3F)ccn12", "note": "[GSK2297428]", "%Inh": 7}
{"smiles": "Fc1ccc(-c2nc3n(c2-c2ccncc2)CCS3)cc1", "note": "[GI98581]", "%Inh": 15}
{"smiles": "Fc1ccc(-c2nn3cccc(F)c3c2-c2ccncc2)cc1", "note": "[GW475620]", "%Inh": 3}
{"smiles": "COc1ccc(CSc2nnc(-c3ccc4nccn4c3)o2)cc1C(F)(F)F", "%Inh": 0}
{"smiles": "CC(C)c1ccc(O)cc1Nc1ccnc2ccc(C(F)(F)F)cc12", "note": "[GW482059]", "%Inh": 0}
{"smiles": "Cc1ccc(NC(=O)Nc2ccccc2F)cc1-c1ccc(C(=O)Nc2ccncc2)cc1", "note": "[GSK1398477]", "%Inh": 99.6}
{"smiles": "Cc1ccc(NC(=O)Nc2ccc(Cl)cc2)cc1-c1ccc(C(=O)Nc2ccncc2)cc1", "note": "[GSK1398472]", "%Inh": 99.9}
{"smiles": "Cc1c(Cn2c(C)c(C)n3c(=O)cc(N4CCOCC4)nc23)cccc1C(F)(F)F", "note": "[GSK2328680]", "%Inh": 9}
{"smiles": "O=C(Nc1n[nH]c2nc(-c3cccs3)c(Br)cc12)C1CC1", "note": "[SB-735297]", "%Inh": 5}
{"smiles": "Cc1cccc2c(-c3ccncn3)c(-c3ccc(F)cc3)nn12", "note": "[GW515532]", "%Inh": 6}
